Assay outcomes as filed in PubChem.
IL1B secr inh = inhibitors of inflammasome signaling (IL-1 beta secretion); activity change, % at 57.5 µM; THP-1 LPS/ATP IL-1B secretion, AlphaLISA, 16 h; hits give low values; AID 743279; 4.7% of 360,000 active; in the data active = activity change below about -50%; inconclusive = mostly about -30% to -49%; also: % is scaled to controls: 0 for no effect and ±100 for the full control effect
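Secreted IL-1B measured by AlphaLISA bead assay after 16 h compound exposure of THP-1 cells; compounds (final up to 57.5 uM) added 1 h before LPS (250 ng/mL) and ATP (1.25 mM) stimulation; lower signal means less secretion.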
TGFb SMAD3 inh = TGF-b pathway inhibition. HepG2 CAGA-GFP TGF-b/SMAD3 reporter, GFP fluorescence, 18 h; TGF-beta stimulated, 500 pg/mL final. 1.2% of 410,000 active. Potency, µM (doses to about 46.1 µM), without a hit: at the highest dose activity, negative = inhibition, actives largely listed as inhibitors; also: potency is read from the fitted curve at half-maximal effect; % is scaled to controls: 0 for no effect and ±100 for the full control effect; nearly all actives have a fitted effect of over 65% in size
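HEPG2 CAGA-GFP, 1000 cells/well; 2 h settle, 37 C; cpd via pin tool; TGF-b 500 pg/mL final; 18 h, 37 C; GFP imaging ex488/em500-530; %Activity normalised to -TGF-b and +DMSO controls; CRC fit, curve class.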
TDP1 cell noCPT = qHTS for Inhibitors of human tyrosyl-DNA phosphodiesterase 1 (TDP1): qHTS in cells in absence of CPT | DT40 Tdp1-/- hTDP1 cells, no CPT, ATP luminescence, 48 h | Potency, µM (series often up to 46.2 µM), inactives show at the top dose activity change, negative = growth inhibition, usual class: inhibitors | 15% of 420,000 active; also: potency is read from the fitted curve at half-maximal effect; % is scaled to controls: 0 for no effect and ±100 for the full control effect; nearly all actives have a fitted effect of over 55% in size
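Growth of hTDP1-complemented DT40 Tdp1-knockout cells is measured by ATP luminescence after at least 48 hr compound exposure at 37 °C, with DMSO substituting for the 20 nM CPT used in the parallel screen.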
DT40 TDP1 CPT = DT40-hTDP1 cell growth loss with CPT; chicken DT40 Tdp1-/-;hTDP1 cells + 20 nM CPT, ATP luminescence, 48 h; Potency, µM (series often up to 46.2 µM), inactives show at the highest dose activity change, negative = growth inhibition, most hits filed as inhibitors; 12% of 420,000 active; also: potency is read from the fitted curve at half-maximal effect; % is scaled to controls: 0 for no effect and ±100 for the full control effect; nearly all actives have a fitted effect of over 55% in size
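Chicken DT40 Tdp1-/- cells complemented with human TDP1, 400 cells/well, exposed to compounds plus 20 nM camptothecin for at least 48 h at 37 C; viability read as ATP content by CellTiter-Glo luminescence.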
TDP1 block = TDP1 (human) enzyme inhibition; Q9NUW8; recombinant TDP1, AlphaScreen DNA substrate cleavage; Potency, µM (series often up to 130 µM), without a hit: at the top dose activity change, negative = inhibition, most hits filed as inhibitors; 0.28% of 350,000 active; also: potency is read from the fitted curve at half-maximal effect; % is scaled to controls: 0 for no effect and ±100 for the full control effect; nearly all actives have a fitted effect of over 40% in size
Target sequence (Q9NUW8 whole entry, looked up): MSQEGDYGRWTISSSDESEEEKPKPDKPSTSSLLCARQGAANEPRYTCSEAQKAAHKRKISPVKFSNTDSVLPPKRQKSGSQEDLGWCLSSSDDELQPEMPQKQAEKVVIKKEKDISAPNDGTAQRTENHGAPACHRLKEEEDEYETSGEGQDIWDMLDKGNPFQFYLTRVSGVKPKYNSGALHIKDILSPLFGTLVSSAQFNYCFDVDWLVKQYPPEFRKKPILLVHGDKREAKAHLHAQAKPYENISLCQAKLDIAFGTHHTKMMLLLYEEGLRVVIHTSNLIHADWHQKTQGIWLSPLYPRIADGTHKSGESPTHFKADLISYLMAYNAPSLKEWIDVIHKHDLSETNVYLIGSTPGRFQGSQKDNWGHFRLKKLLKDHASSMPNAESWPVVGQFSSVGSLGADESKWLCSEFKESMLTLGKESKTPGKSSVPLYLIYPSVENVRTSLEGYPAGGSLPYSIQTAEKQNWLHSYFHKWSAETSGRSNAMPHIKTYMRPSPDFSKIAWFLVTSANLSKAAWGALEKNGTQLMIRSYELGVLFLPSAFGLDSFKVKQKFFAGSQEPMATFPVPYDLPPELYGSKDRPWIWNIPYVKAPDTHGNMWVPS
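Signal: AlphaScreen proximity between streptavidin donor and anti-FITC acceptor beads on intact substrate. Reaction: Tdp1 1 nM, substrate 15 nM final, 5 min RT after 15 min compound preincubation.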
HepG2 tox = kills HepG2 cells in TGF-b inhibitor counter-screen | HepG2 CAGA-GFP viability, ATP luminescence, 18 h | Potency, µM (doses to about 46.1 µM), for the others: at the highest dose activity change, negative = cytotoxicity, most hits filed as cytotoxic | 0.76% of 410,000 active; also: potency is read from the fitted curve at half-maximal effect
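CellTiter-Glo luminescence gave cytotoxicity after 18 hours at 37 degrees C. The cells were HepG2 CAGA-GFP in 1% FBS DMEM, stimulated with 500 pg/mL TGF-beta after compound addition. %Activity was normalised to no-cell wells (complete cell-killing) and DMSO (no toxicity), and curves were fitted and classified.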
* hit, by the source's call; ? = inconclusive; . = not tested or not shown; [ ] = dose if it differs, or a comment. An excerpt weighted towards active compounds, which were near 19% of everything screened. Unless noted, calls follow the shape of the dose curve; as a rule, active = well fitted curve in the direction sought with a large enough effect; inconclusive = small, poorly fitted or top-dose-only effect, or another doubt; inactive = no such curve, though single readings can be large; an effect the other way counts as inactive or inconclusive.

SMILES	IL1B secr inh	TGFb SMAD3 inh	TDP1 cell noCPT	DT40 TDP1 CPT	TDP1 block	HepG2 tox
COc1ccc(C2=Nn3c(nnc3-c3ccccc3OC)SC2)cc1OC1CCOC1 (stereo not drawn)	.	2.82µM*	.	.	7.0%	-18.0%
O=S(=O)(c1ccc(OCC2CO2)cc1)c1ccc(OCC2CO2)cc1 (stereo not drawn)	-28.8	?	2.06µM*	1.84µM*	5.1%	-64.1%
COc1ccc(-c2ccc3[nH]c4c(c3c2)CCN2C(=O)[C@@H]([C@H](C)O)[C@@H](N(C)C(=O)Nc3ccc(F)cc3)C[C@@H]42)cc1	?	?	11.6µM*	?	.	-64.1%
O=C(NCCc1c[nH]c2ccccc12)C(=O)NCC1OCCCN1S(=O)(=O)c1ccc(F)cc1 (stereo not drawn)	0.0	?	?	18.4µM*	5.1%	-30.3%
O=C(NC1CCS(=O)(=O)C1)Oc1ccccc1 (stereo not drawn)	17.6	-28.3%	25.9µM*	?	0.0%	14.2%
COc1ccc(OC(=O)c2nc(SCc3ccc(C)cc3)ncc2Cl)cc1	.	-23.7%	-12.9%	?	2.3%	-22.2%
CCOc1ccc(C(=O)N(Cc2ccc(OC)cc2)Cc2cc3cc(OC)ccc3[nH]c2=O)cc1	3.5	0.4%	-20.1%	-11.4%	-4.5%	0.8%
CSCC[C@H](NC(=O)OC(C)(C)C)C(=O)N/N=C/c1ccc2nccnc2c1	18.7	5.8%	11.6µM*	?	2.6%	0.0%
C/C(=N\Nc1cccc([N+](=O)[O-])c1)c1cc(F)ccc1O	-10.1	?	13µM*	?	0.0%	-13.4%
COC(=O)c1ccc(NC(=O)c2cc(S(=O)(=O)N3CCOCC3)cn2C)cc1	.	-5.3%	-4.3%	-6.4%	-2.6%	-20.7%
Cc1nn(CC(=O)N2CCN(c3cccc(C(F)(F)F)c3)CC2)c(=O)c2cccn12	-5.4	-7.4%	23.1µM*	14.6µM*	3.5%	-18.3%
Cc1cccc(C)c1OCC(=O)NNC(=O)c1ccoc1C	1.9	6.7%	-1.2%	-9.7%	4.8%	-1.1%
CC1=CC2C(C3C=CC2(C)C(=O)C3(C)O)C(C)(O)C1=O (stereo not drawn)	4.2	10.3%	12.2%	19.2%	.	-1.1%
COC(=O)c1cc(Cl)c(NC(=O)/C=C/c2ccc(OC)c(OC)c2)cc1OC	-2.7	-9.5%	23.1µM*	?	2.6%	-2.4%
CCOC(=O)C1=CNS(=O)(=O)NC1c1ccc2ccccc2c1 (stereo not drawn)	55.4	1.7%	-4.0%	-14.0%	0.9%[56.1 µM]	-3.0%
Cc1ccccc1CC1(CO)CCCN(C(=O)CCC(F)(F)F)C1 (stereo not drawn)	9.9	-5.2%	-0.2%	-0.2%	.	11.2%
COc1cc(CNC(=O)OC2CC3CC2[C@H]2CCCCN2C3=O)cc(OC)c1 (stereo partly drawn)	0.0	.	-19.6%	-5.4%	.	.
COC(=O)C1=C(C)NC(C)=C(C(=O)OC)C1c1cc2cc(C)ccc2[nH]c1=O	8.2	?	-25.2%	-19.0%	3.4%	-0.3%
O=C(C1CCN(S(=O)(=O)c2ccc3c(c2)OCCO3)CC1)N1CCc2ccccc21	-6.9	-5.9%	20.6µM*	?	5.3%	0.5%
Cc1nn(CCCC(=O)NCCc2ccccc2)c(=O)c2nn(-c3ccccc3)c(C)c12	?	?	11.2%	-2.2%	0.5%	-21.3%
COC(=O)[C@]1(C)N[C@H](CN(C)C(=O)c2ccccc2)[C@@H]2C(=O)N(Cc3ccccc3)C(=O)[C@@H]21	24.9	11.3%	-1.9%	3.8%	-0.1%	14.3%
COc1ccc(F)cc1-c1cc(NC(C)=O)c2ncc(-c3cc(OC)c(OC)c(OC)c3)n2c1	39.3	-6.3%	2.91µM*	3.66µM*	.	-10.3%
COc1ccc(/C=C/C(=O)OCC(=O)c2ccccc2F)cc1	-12.8	?	?	-26.2%	-7.1%	-17.1%
